Test results: PubChem BioAssay (NCI)
This is part of a sample that, as a whole, favours compounds with a hit. Of some 79,000 tested, about 15% had one in any assay. No stated cut-off is given here; in the data, active means growth inhibition above about 70%; inactive means the rest. Where a SMILES comes first, the peptide text is derived from it. [ ]: non-standard residue; d: D form. The star is where a group is joined. Ac5c = NC1(C(=O)O)CCCC1; Cbz = O=C(OCc1ccccc1)*

Legend:
[1] = NCI Yeast Anticancer Drug Screen. Data for the rad50 strain (AID 155);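 further: 0% = growth of vehicle-only cultures of the same strain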; conditions: S. cerevisiae rad50 strain growth inhibition; at 50.0 µM; hits give high values
In short: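 Cells are treated with compound, grown, and their growth is then scored against vehicle-only cultures of the same repair-deficient yeast strain.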

[2] = NCI Yeast Anticancer Drug Screen. Data for the mec2-1 strain (AID 157); conditions: S. cerevisiae mec2-1 strain, at 50.0 µM, hits give high values
In short: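 Vehicle-treated cultures served as reference for growth inhibition of compound-exposed mec2-1 yeast.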

[3] = NCI Yeast Anticancer Drug Screen. Data for the sgs1 mgt1 strain (AID 161);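 further: 0% = growth of cultures given vehicle only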; conditions: S. cerevisiae sgs1 mgt1 strain, at 50.0 µM, hits give high values
In short: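 Genetically altered yeast, compound exposure, growth inhibition relative to vehicle.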

[4] = NCI Yeast Anticancer Drug Screen. Data for the cln2 rad14 strain (AID 165);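 further: 0% = growth equal to vehicle treated cultures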; conditions: S. cerevisiae cln2 rad14 strain, at 50.0 µM, hits give high values
In short: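 Each compound was tested on cln2 rad14 yeast. Inhibition of growth was calculated against vehicle-exposed controls.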

[5] = NCI Yeast Anticancer Drug Screen. Data for the bub3 strain (AID 167); conditions: S. cerevisiae bub3 mutant strain, at 50.0 µM, hits give high values
In short: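 Part of a panel of yeast mutants defective in DNA damage repair or cell cycle regulation. Each strain is grown with compound, and inhibition is calculated relative to solvent-treated cultures.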

[6] = NCI Yeast Anticancer Drug Screen. Data for the mlh1 rad18 strain (AID 175); conditions: S. cerevisiae mlh1 rad18 strain growth inhibition; at 50.0 µM; hits give high values
In short: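 Vehicle-treated cultures served as the reference for growth inhibition in a yeast strain carrying DNA damage repair alterations exposed to each compound.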

Measured: growth inhibition

COc1nc(SC)nc2[nH]ccc12
inactive: [1] -1% | [2] 9.75% | [3] -4.2% | [4] -6.6% | [5] -6.35% | [6] -9.1%

Cn1nc(-c2cccc(-c3nn(C)c(=NCCO)s3)n2)sc1=NCCO
inactive: [1] -29.8% | [2] -25.4% | [3] -51% | [4] -6.7% | [5] -28.1% | [6] -40.6%

CN1CCN(c2nc3c(c(=O)n(C)c(=O)n3C)n2C)CC1
inactive: [1] -4.9% | [2] 5.35% | [3] -18.8% | [4] -6.1% | [5] -11% | [6] 6.2%

O/N=C(\C(=N/O)Nc1ccc(-c2ccc(NC(=N/O)/C(=N\O)c3ccccc3)cc2)cc1)c1ccccc1
inactive: [1] 7.35% | [2] -43.4% | [3] -8.5% | [4] 1.45% | [5] -14.4% | [6] 1.1%

O=C1/C(=C/c2ccc(Cl)cc2)CCC1CCN1CCOCC1 (stereo not given)
inactive: [1] 46.9% | [2] 40.5% | [3] 51.2% | [4] 60% | [5] 41.2% | [6] 59.2%

Cc1nc(-c2cccnc2)sc1C(=O)/C=C/c1cccc([N+](=O)[O-])c1
inactive: [1] 27.1% | [2] 10.6% | [3] 23.9% | [4] 32.2% | [5] 5.6% | [6] 38.9%

Nc1cc(Cl)ccc1N1C(=O)C=CC1=O
inactive: [1] -26.6% | [2] -14.8% | [3] 1.25% | [4] -6.25% | [5] -9.1% | [6] 18.6%

C/C(=C/OS(=O)(=O)C(F)(F)F)c1ccccc1
inactive: [1] -22.3% | [2] -0.2% | [3] -3.2% | [4] -8.55% | [5] -1.5% | [6] 4.25%

CC(C)CCOC(=O)CC(CC(=O)OCCC(C)C)C(=O)OCCC(C)C
inactive: [1] 20.9% | [2] -14.5% | [3] 6.35% | [4] 5.9% | [5] -18.1% | [6] 8.15%

O=C(O)c1ccccc1/C=N\NC1=NCCCCN1
inactive: [1] -34.2% | [2] -10.3% | [3] -31.4% | [4] 20.2% | [5] -27.6% | [6] -18.4%

O=C(O)CNC(=O)C1(NC(=O)CNC(=O)OCc2ccccc2)CCCC1 (Cbz-Gly-[Ac5c]-Gly-OH)
inactive: [1] 4.7% | [2] 20.3% | [3] 11.2% | [4] -2.3% | [5] -5.05% | [6] 18.3%

O=[N+]([O-])c1ccc2c(c1)Cc1cc(N(CBr)CBr)ccc1-2
inactive: [1] 6.35% | [2] 5.8% | [3] -1.4% | [4] -21.7% | [5] -7.55% | [6] 18.9%

Cc1cc(NC(=O)CCc2ccc(N3C(N)=NC(N)=NC3(C)C)cc2)ccc1S(=O)(=O)O
inactive: [1] 38.1% | [2] -5.55% | [3] 8.05% | [4] -14.4% | [5] 2.05% | [6] -5.55%

O=C(CCCCCCCC(=O)OC(CCC1CCCO1)CCC1CCCO1)OC(CCC1CCCO1)CCC1CCCO1 (stereo not given)
inactive: [1] 6.1% | [2] -18.6% | [3] -4.5% | [4] -9.75% | [5] -6.5% | [6] 7.05%

CCOc1cn(C2CC(O)C(CO)O2)c(=O)[nH]c1=O (stereo not given)
inactive: [1] -1.35% | [2] 7.75% | [3] -6.95% | [4] -10.9% | [5] -16.2% | [6] 23.6%

COc1ccc(N2C(=O)C3c4[nH]c5ccc(C)cc5c4C4CCC(C)CC4C3C2=O)cc1 (stereo not given)
inactive: [1] -24.2% | [2] -0.6% | [3] 1.65% | [4] -6.9% | [5] -13.3% | [6] -4.55%

COc1ccccc1/C=N/NC(=O)CCCCCCCCC(=O)N/N=C/c1ccccc1OC
inactive: [1] 0.95% | [2] -4% | [3] -4.4% | [4] -11.2% | [5] -5.5% | [6] 14.5%

NC1=C(O)C(=O)C(c2ccccc2O)O1 (stereo not given)
inactive: [1] -34.6% | [2] -32.6% | [3] -19.1% | [4] -21.6% | [5] -18.6% | [6] -10.9%

COc1nnc(-c2ccccc2)c(-c2ccccc2)n1
inactive: [1] 13.2% | [2] 20.3% | [3] -2.25% | [4] -9.6% | [5] 25.5% | [6] 6.5%

O=C(O)C1CC[N-]CC1.O=C(O)C1CC[N-]CC1.[NH2-].[NH2-].[Pt+4]
inactive: [1] -5.4% | [2] 14.8% | [3] 2.2% | [4] 12.7% | [5] 2.6% | [6] 18.4%
